Source: the supplement of paper PMC8728848
Only a selection was taken, and the strongest signals are over-represented in it overall.

Experiments:
Assay in all cases: glycan array binding signal (z-score within array); higher = stronger binding
Details in all cases: glycan notation: IUPAC condensed, linker removed
[1] = target: GalNAc(b1-4)Gal(b1-4)Glc
Procedure, shortened: (§1)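 Glycan array binding is given as a within-array Z-score, which can be read as non-binding when negative. The arrays, 3228 of them, came from the Consortium for Functional Glycomics database and were retained only where the protein sequence was available. Z-scores were averaged across arrays of the same protein sequence at different concentrations or buffers and across linkers.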

[2] = target: GalNAc(b1-4)GlcNAc
Procedure, shortened: as §1

[3] = target: Glc(a1-6)Glc(a1-6)Glc(a1-6)Glc
Procedure, shortened: as §1

[4] = target: GlcNAc(b1-2)Gal(b1-3)GalNAc
Procedure, shortened: as §1

[5] = target: GlcNAc(b1-3)Gal(b1-4)GlcNAc(b1-3)Gal(b1-4)GlcNAc(b1-3)Gal(b1-4)GlcNAc(b1-2)Man(a1-3)[GlcNAc(b1-3)Gal(b1-4)GlcNAc(b1-3)Gal(b1-4)GlcNAc(b1-3)Gal(b1-4)GlcNAc(b1-2)Man(a1-6)]Man(b1-4)GlcNAc(b1-4)[Fuc(a1-6)]GlcNAc
Procedure, shortened: as §1

[6] = target: GlcNAc(b1-3)Gal(b1-4)GlcNAc(b1-3)Gal(b1-4)GlcNAc(b1-3)Gal(b1-4)GlcNAc(b1-2)[GlcNAc(b1-3)Gal(b1-4)GlcNAc(b1-3)Gal(b1-4)GlcNAc(b1-3)Gal(b1-4)GlcNAc(b1-6)]Man(a1-6)[GlcNAc(b1-3)Gal(b1-4)GlcNAc(b1-3)Gal(b1-4)GlcNAc(b1-3)Gal(b1-4)GlcNAc(b1-2)Man(a1-3)]Man(b1-4)GlcNAc(b1-4)[Fuc(a1-6)]GlcNAc
Procedure, shortened: as §1

[7] = target: GlcNAc(b1-3)Gal(b1-4)GlcNAc(b1-3)Gal(b1-4)GlcNAc(b1-3)Gal(b1-4)GlcNAc(b1-3)Gal(b1-4)GlcNAc(b1-2)[GlcNAc(b1-3)Gal(b1-4)GlcNAc(b1-3)Gal(b1-4)GlcNAc(b1-3)Gal(b1-4)GlcNAc(b1-3)Gal(b1-4)GlcNAc(b1-6)]Man(a1-6)[GlcNAc(b1-3)Gal(b1-4)GlcNAc(b1-3)Gal(b1-4)GlcNAc(b1-3)Gal(b1-4)GlcNAc(b1-3)Gal(b1-4)GlcNAc(b1-2)Man(a1-3)]Man(b1-4)GlcNAc(b1-4)[Fuc(a1-6)]GlcNAc
Procedure, shortened: as §1

[8] = target: GlcNAc(b1-3)GalNAc
Procedure, shortened: as §1

[9] = target: GlcNAc(b1-3)Man
Procedure, shortened: as §1

[10] = target: GlcNAc(b1-3)[GlcNAc(b1-6)]GalNAc
Procedure, shortened: as §1

[11] = target: GlcNAc(b1-4)GlcNAc(b1-4)GlcNAc(b1-4)GlcNAc(b1-4)GlcNAc(b1-4)GlcNAc
Procedure, shortened: as §1

[12] = target: Kdn(a2-3)Gal(b1-3)GlcNAc
Procedure, shortened: as §1

[13] = target: Man(a1-2)Man(a1-3)Man
Procedure, shortened: as §1

[14] = target: Neu5Ac(a2-3)Gal(b1-4)GlcNAc(b1-2)Man(a1-3)[Neu5Ac(a2-3)Gal(b1-4)GlcNAc(b1-2)Man(a1-6)]Man(b1-4)GlcNAc(b1-4)GlcNAc
Procedure, shortened: as §1

[15] = target: Neu5Ac(a2-3)Gal(b1-4)GlcNAc(b1-3)Gal(b1-3)GlcNAc
Procedure, shortened: as §1

[16] = target: Neu5Ac(a2-3)Gal(b1-4)GlcNAc(b1-3)Gal(b1-4)GlcNAc
Procedure, shortened: as §1

[17] = target: Neu5Ac(a2-3)Gal(b1-4)GlcNAc(b1-3)GalNAc
Procedure, shortened: as §1

[18] = target: Neu5Ac(a2-3)Gal(b1-4)[Fuc(a1-3)]GlcNAc(b1-6)[Gal(b1-3)]GalNAc
Procedure, shortened: as §1

[19] = target: Neu5Ac(a2-3)[GalNAc(b1-4)]Gal(b1-4)GlcNAc(b1-3)GalNAc
Procedure, shortened: as §1

[20] = target: Neu5Ac(a2-6)Gal(b1-3)GlcNAc(b1-3)[Gal(b1-4)GlcNAc(b1-6)]Gal(b1-4)Glc
Procedure, shortened: as §1

[21] = target: Neu5Ac(a2-6)Gal(b1-4)GlcNAc(b1-3)Gal(b1-4)GlcNAc(b1-3)Gal(b1-4)GlcNAc
Procedure, shortened: as §1

[22] = target: Neu5Ac(a2-6)Gal(b1-4)GlcNAc(b1-3)Gal(b1-4)GlcNAc(b1-3)Gal(b1-4)GlcNAc(b1-2)Man(a1-3)[Neu5Ac(a2-6)Gal(b1-4)GlcNAc(b1-3)Gal(b1-4)GlcNAc(b1-3)Gal(b1-4)GlcNAc(b1-2)Man(a1-6)]GalNAc
Procedure, shortened: as §1

[23] = target: Neu5Ac(a2-6)Gal(b1-4)GlcNAc(b1-3)Gal(b1-4)GlcNAc(b1-3)[Neu5Ac(a2-6)Gal(b1-4)GlcNAc(b1-3)Gal(b1-4)GlcNAc(b1-6)]GalNAc
Procedure, shortened: as §1

[24] = target: Neu5Ac(a2-6)Gal(b1-4)GlcNAc(b1-6)[Gal(b1-3)GlcNAc(b1-3)]Gal(b1-4)Glc
Procedure, shortened: as §1

[25] = target: Neu5Ac(a2-6)GalNAc(b1-4)GlcNAc
Procedure, shortened: as §1

[26] = target: Neu5Ac(a2-8)Neu5Ac(a2-3)Gal(b1-4)GlcNAc
Procedure, shortened: as §1

[27] = target: Neu5Ac(a2-8)Neu5Ac(a2-8)Neu5Ac
Procedure, shortened: as §1

[28] = target: Neu5Gc(a2-3)Gal(b1-4)GlcNAc(b1-3)Gal(b1-4)GlcNAc(b1-2)Man(a1-3)[Neu5Gc(a2-3)Gal(b1-4)GlcNAc(b1-3)Gal(b1-4)GlcNAc(b1-2)Man(a1-6)]Man(b1-4)GlcNAc(b1-4)GlcNAc
Procedure, shortened: as §1

B1: PkBDPgamma (Plasmodium knowlesi) (protein)
chain: SAINQIFLQNNVMDKCNDKRKRGERDWDCPTEKDVCIPDRRYQLCMMEITNLVDTDTHFHSDIIFRKSYSRRRLIYDVGGRGDLLLKKYNNVYSEDLCKDIKWSLQDFGDIIMGTDMEGIGYSLVVQNNLRSIFGTGTSAELDRKKWWNDHKKDIWKAMILSVKEKNRYSAWNCKEDVQIKVEPQIYRWIREWGRDYMSEFREQRRKLNEKCEDKLYYSTMLICTLPPCNNACKSYDEWITGKKKQWDVLSTKFSSVKKAQKIETENIARAYDILKQELNGFNEVTFENEINKRDKLYNYFCVCIVQEARKNTQENVKNVGSGVESKAPSSNPINEAVKSSSGEGKVQEDSAHRSVNEGEGKSSTNEADPGSQPGAAASGGGSGGGTGGGVDLAPQMLRELQETNAALQDVRELLRQQVKEITFLKNTVMECDACGGPLDRNLPPLAPLGPTGGWSHPQFEK
With B1 as the binder, how does the “glycan array binding signal (z-score)” value [1] read?
Its value is -0.243.

What about the “glycan array binding signal (z-score)” value [2] of the same binder?
Its value is -0.002.

What about the “glycan array binding signal (z-score)” value [3] of the same binder?
The value was 0.897.

What about the “glycan array binding signal (z-score)” value [4] of the same binder?
The value was -0.401.

What about the “glycan array binding signal (z-score)” value [5] of the same binder?
Its value is 0.128.

And the “glycan array binding signal (z-score)” value [6]?
The value was -0.196.

What about the “glycan array binding signal (z-score)” value [7] of the same binder?
The value was 2.27.

What about the “glycan array binding signal (z-score)” value [8] of the same binder?
The value was -0.356.

And the “glycan array binding signal (z-score)” value [9]?
Its value is -0.084.

And the “glycan array binding signal (z-score)” value [10]?
Its value is -0.331.

And the “glycan array binding signal (z-score)” value [11]?
Its value is -0.371.

And the “glycan array binding signal (z-score)” value [12]?
The value was -0.196.

What about the “glycan array binding signal (z-score)” value [13] of the same binder?
Its value is -0.276.

And the “glycan array binding signal (z-score)” value [14]?
Its value is 0.46.

What about the “glycan array binding signal (z-score)” value [15] of the same binder?
The value was -0.241.

What about the “glycan array binding signal (z-score)” value [16] of the same binder?
The value was 0.522.

What about the “glycan array binding signal (z-score)” value [17] of the same binder?
Its value is -0.073.

What about the “glycan array binding signal (z-score)” value [18] of the same binder?
The value was 0.362.

What about the “glycan array binding signal (z-score)” value [19] of the same binder?
The value was -0.323.

What about the “glycan array binding signal (z-score)” value [20] of the same binder?
Its value is -0.324.

And the “glycan array binding signal (z-score)” value [21]?
The value was 0.015.

And the “glycan array binding signal (z-score)” value [22]?
The value was 0.405.

And the “glycan array binding signal (z-score)” value [23]?
Its value is 0.922.

And the “glycan array binding signal (z-score)” value [24]?
Its value is 1.24.

What about the “glycan array binding signal (z-score)” value [25] of the same binder?
Its value is -0.045.

What about the “glycan array binding signal (z-score)” value [26] of the same binder?
The value was 0.25.

And the “glycan array binding signal (z-score)” value [27]?
Its value is -0.324.

And the “glycan array binding signal (z-score)” value [28]?
The value was 20.7.
